High-throughput results deposited in PubChem by National Center for Advancing Translational Sciences (NCATS).
Many of the other results were omitted from the sample, so hits are more common in it than they were.
Methyltransferases: Primary Screen for Target Class Profiling of Small Molecule Inhibitors of Methyltransferases. purified enzyme, MTase-Glo SAH luminescence; stronger effect = lower value. calls only at 40 µM. 25,000 tested, 3.9% active; call rule not given here
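Each enzyme was reacted with SAM and its substrate, with compounds tested once at 40 uM; SAH formed was read by MTase-Glo luminescence.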
MTase-Glo ctr: inhibits MTase-Glo coupling enzymes without methyltransferase; 180 tested, 6% active; shares compounds with Methyltransferases; Potency, µM (doses to about 57.3 µM), inactives show at the top dose activity change, negative = inhibition, actives largely listed as inhibitors; AID 1745851; MTase-Glo coupled enzymes, SAH conversion luminescence, no MTase; active means well fitted inhibition curve with a large enough effect; further: potency means the concentration at half of the fitted maximal effect
Active calls of the source: *; i = inactive; + = active, no number; [ ] = dose if it differs, or a comment. On the % scale 0 is the no-effect control and ±100 the full control effect.

SMILES	Methyltransferases	others
CC(C)c1nccn1CCCNC(=O)c1ccc(-c2cccc(F)c2)nc1	+	MTase-Glo ctr=2%
Cc1ccc(-c2nnn3c2nc(NCc2ccc(F)cc2)c2ccccc23)cc1	i
CC(C)CCn1c(=O)c2ccc(C(=O)NC(C)C)cc2n2c(=O)n(Cc3ccc(Cl)cc3)nc12	i
CCCCNc1nc2c(S(=O)(=O)c3ccc(C)c(C)c3)nnn2c2ccccc12	i
CC1(C(=O)NC2CCCCC2)Cn2c(cc3ccccc32)C(=O)N1Cc1ccc(Cl)cc1 (stereo not drawn)	i
c1ccc(-c2cc3c(cn2)NCCN(Cc2ccccn2)C3)cc1	+	MTase-Glo ctr=-5%[85.7 µM]
CN(C)c1nc2c(c(N3C[C@@H](CN4CCCC4)[C@@H](CO)C3)n1)CCCC2	+	MTase-Glo ctr=14µM*
COc1ccc(N2CCOCC2)c2sc(NC(=O)N3CCC(C)(O)CC3)nc12	i
c1nc(NC2CCCCCC2)c2cc(CNC[C@H]3CCCO3)sc2n1	i
COCCn1ccc2c(C3=CCOCC3)nc(-c3cccc4[nH]ccc34)cc21	+	MTase-Glo ctr=-6%[85.7 µM]
O=S(=O)(NCc1nc(-c2ccccc2Cl)no1)c1ccccc1	i
Cc1cc(-c2cc(C(=O)NCc3c(C)cc(C)[nH]c3=O)c3c(c2)ncn3C)ccn1	i
C=Cc1ccc(Cn2nc3n(CC(C)C)c(=O)c4ccc(C(=O)NC(C)C)cc4n3c2=O)cc1	i
CC1(C(=O)NCc2ccccc2)Cn2c(ccc2-c2ccco2)C(=O)N1Cc1ccccc1F (stereo not drawn)	i
Cc1cc(C)cc(N2C(=O)c3cc4occc4n3CC2(C)C(=O)NC2CCCCC2)c1 (stereo not drawn)	i
Cc1noc2c(NC3CCN(C)CC3)cc(-c3cccs3)nc12	+	MTase-Glo ctr=5%[85.7 µM]
O=C(Nc1ccnc(NC(=O)C2CC2)c1)c1c(Cl)cccc1Cl	i
COC1CCN(c2cc(-c3ccsc3)nc3c(C)noc23)CC1	+	MTase-Glo ctr=-5%[85.7 µM]
COc1ccc(NC(=O)CCc2ccnc(N3CCCC3)c2)c(OC)c1	+	MTase-Glo ctr=0%
CC1(C(=O)NCc2ccccc2)Cn2c(cc3ccccc32)C(=O)N1Cc1cccs1 (stereo not drawn)	i
C=C1CCCC2(C)CC3(OC)OC(=O)C(C)=C3CC12 (stereo not drawn)	i
CCc1ccccc1N1C(=O)c2cc(C(C)(C)C)nn2CC1(C)C(=O)NCCC(C)C (stereo not drawn)	i
CCCn1c(C)cnc1C1CCNC1 (stereo not drawn)	i
CCCCNc1ncc2c(-c3ccc(CN4CCN(C)CC4)cc3)cn(C3CCC(O)CC3)c2n1 (stereo not drawn)	i
CC1CCN(CCCNC(=O)C2CCc3sc(C(=O)N4CCCC4)cc3C2)CC1 (stereo not drawn)	+	MTase-Glo ctr=-2%
SMILES	Methyltransferases	others
Cc1ccc(CCNC(=O)CCc2nnc3n(Cc4ccccc4)c(=O)c4ccccc4n23)cc1	i
COc1ccc(S(=O)(=O)Nc2nc(-c3cccc([N+](=O)[O-])c3)cs2)cc1OC	i
COc1ccc(-c2nnc3n(Cc4ccccc4)c(=O)c4ccccc4n23)c(O)c1	i
O=C1CN(Cc2ccc(Br)cc2)S(=O)(=O)c2ccccc2N1Cc1cccc(F)c1	i
COc1cccc(N2C(=O)NC(=NC3CCCCC3)C23CCCN(CC2CCCCC2)C3)c1 (stereo not drawn)	+	MTase-Glo ctr=3%
CC1=C[C@@H](CN(CC2CC2)CC2CC2)[C@H](C(C)C)C[C@H]1Cc1nc2ccncc2[nH]1	+	MTase-Glo ctr=35µM*
Cc1cnc(C2CCOCC2)n1C1CCCN(S(=O)(=O)c2ccccc2)C1 (stereo not drawn)	i
Cc1ccc(S(=O)(=O)NCCN2CCN(S(=O)(=O)c3ccc(C)cc3)CC2)cc1	i
COc1ccccc1CN1C(=O)c2c(NC(C)=O)c3ccccc3n2CC1(C)C(=O)NCCC(C)C (stereo not drawn)	i
O=C(NCc1ccccc1Cn1cccn1)c1ccc2cccc(F)c2n1	i
Cc1nn(-c2ccccc2)c(C)c1Cc1nc(C(C)C)no1	i
CC1(C(=O)NC2CCCCCCC2)Cc2ccccc2C(=O)N1CCN1CCCCCC1 (stereo not drawn)	i
O=C(Nc1ccc(Oc2cccnc2)cc1)C1CCN(CCCc2ccccc2)CC1	i
COc1ccc(-c2cc(=O)oc3cc(OC(C(=O)O)c4ccccc4)ccc23)cc1 (stereo not drawn)	i
CCOCCCN1C(=O)c2c(NC(C)=O)c3cc(F)ccc3n2CC1(C)C(=O)NCCC(C)C (stereo not drawn)	i
CCOc1ccc(CN2C(=O)c3ccc(-c4ccco4)n3CC2(C)C(=O)NC2CCCC2)cc1 (stereo not drawn)	i
OCC1(Cc2ccccc2)CCCN(Cc2cn[nH]c2-c2ccc(F)cc2)C1 (stereo not drawn)	+	MTase-Glo ctr=2%
COc1ccc(CNC(=O)C[C@@H]2O[C@H](Cn3cc(CN(C)Cc4ccccc4)nn3)[C@@H](O)[C@H]2O)cc1	i
CN1CCN(CCCN2C(=O)c3cc4sccc4n3CC2(C)C(=O)NC2CCCCC2)CC1 (stereo not drawn)	i
CCOC(=O)c1cc2n(n1)CC(C)(C(=O)NCc1ccccc1)N(Cc1cccc(C)c1)C2=O (stereo not drawn)	i
CCCC1c2ccc(C)n2CCN1C(=O)Nc1cc(C)ccc1OC (stereo not drawn)	i
C=C/C=C/[C@@H]1OC[C@H](/C=C/C=C/C)[C@H]1O	i
CN(Cc1ccc(-c2ccccc2)cc1)C(=O)C1CC1	i
CCN(CC)C(=O)[C@@H]1CCCN1C1(C(=O)NC)COC1	i
O=C(Cn1nc2n(Cc3ccc(F)cc3)c(=O)c3ccccc3n2c1=O)NCc1ccccc1	i
SMILES	Methyltransferases	others
COC(=O)Cn1c(=O)oc2cc(S(=O)(=O)NCC(C)c3ccccc3)ccc21 (stereo not drawn)	i
CC1(C(=O)NC2CCCCC2)Cn2c(nc3ccccc32)C(=O)N1Cc1ccccc1Cl (stereo not drawn)	i
Cc1noc(C)c1-c1cc2c(cc(C)n2CCN(C)C)c(Nc2ccncn2)n1	+	MTase-Glo ctr=-3%[85.7 µM]
Cc1cccc(Cn2nc3n(CCCOC(C)C)c(=O)c4ccccc4n3c2=O)c1	i
COc1cccc(CNC(=O)C(C)n2ccc3cc(S(=O)(=O)N4CCCCC4)ccc32)c1 (stereo not drawn)	i
COc1cccc(Nc2ccnc(-c3nnc(C)n3C3CCCCC3)c2)c1	+	MTase-Glo ctr=-4%[85.7 µM]
CC1CCC(NC(=O)C2(C)Cn3c(cc4occc43)C(=O)N2Cc2ccc(OC(C)C)cc2)CC1 (stereo not drawn)	i
Cc1ccc(C)c(N2C(=O)c3cc(C(C)(C)C)nn3CC2(C)C(=O)NC2CCCCC2)c1 (stereo not drawn)	i
Cc1ccc(Cn2c(=O)c3ccccc3n3c(=O)n(CC(=O)Nc4cccc(F)c4)nc23)cc1	i
Cn1c(=O)c2ccc(C(=O)NC3CCCCC3)cc2n2c(SCC(=O)Nc3ccccc3F)nnc12	i
Cc1sc2ncn(CC(=O)NCc3cccs3)c(=O)c2c1S(=O)(=O)N1CCC(C)CC1	i
CC(C)NC(=O)N[C@H]1C[C@H]2C(=O)NC[C@@H](CCC(=O)N3CCN(c4ccccn4)CC3)N2C1	i
COc1ccc(OC)c2c1cc1n2CC(C)(C(=O)NC2CCCCC2)N(Cc2ccccc2C)C1=O (stereo not drawn)	i
CC1(C(=O)NC2CCCCC2)Cn2c(cc3occc32)C(=O)N1Cc1cccc(Cl)c1 (stereo not drawn)	i
O=C(Cn1c(=O)oc2cc(S(=O)(=O)N3CCCC3)ccc21)NCCc1ccccc1	i
O=C(N[C@H](c1ccccn1)C1CC(O)C1)c1ccc2c(c1)ncn2CCO (stereo partly drawn)	i
